Measured values as given in PubChem BioAssay (NCATS).
Inconclusive results are not listed. Activity calls are given as the source filed them. Unless noted, calls come from the whole dose curve; as a rule, active = well fitted curve in the direction sought with a large enough effect; inconclusive = small, poorly fitted or top-dose-only effect, or another doubt; inactive = no such curve, though single readings can be large; an effect the other way counts as inactive or inconclusive.

Tests used:
[1] = Cell Viability - BJ (AID 421; calls by dose curve;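 note: potency is the fitted concentration of half-maximal effect; cells exposed to compound for 40 hours at 37 °C before readout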); details: BJ fibroblast viability, qHTS
How it was run: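 Cytotoxicity as drop in intracellular ATP (CellTiter-Glo, 20 min RT) after 40 hr compound exposure of BJ fibroblasts at 37 °C. Titrations scaled between DMSO and 100 uM tamoxifen, Hill-fitted for AC50.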

[2] = Cell Viability - Jurkat (AID 426;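 active = dose-dependent loss of cell ATP signal giving a full or clear fitted curve, ranked by lower potency value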;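 note: potency is the fitted concentration of half-maximal effect; cells exposed to compound for 40 hours at 37 °C before ATP read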); details: qHTS
How it was run: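 Luminescent ATP read-out (CellTiter-Glo, 20 min at room temperature) after 40 hr compound exposure at 37 °C of Jurkat E6-1 cells, 5000/well. Decreased ATP taken as cytotoxicity; AC50 from standard Hill equation.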

[3] = Cell Viability - Hek293 (AID 427;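 active = compounds whose dose-response curve shows a full or clear partial loss of cell viability, called from curve shape rather than a numeric limit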;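 note: potency is the fitted concentration of half-maximal effect; cells exposed to compound for 40 hours at 37 °C before reading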); details: qHTS
How it was run: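 Luminescent ATP content (CellTiter-Glo, 20 min at room temperature) was measured after a 40 hr, 37 °C compound exposure of HEK293 cells. AC50 values came from Hill-equation fits of qHTS concentration-response data normalized to DMSO and 100 uM tamoxifen.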

[4] = Cell Viability - HepG2 (AID 433; calls by dose curve;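 note: potency is the fitted concentration of half-maximal effect; cells exposed to compound for 40 hours; potency for ATP loss meaning cytotoxicity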); details: qHTS
How it was run: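 ATP luminescence (CellTiter-Glo) after 40 h compound exposure, 37 °C, HepG2, 1500 cells/well, complete medium. Normalized: DMSO = basal, 100 uM tamoxifen = 100% inhibition. AC50 via standard Hill equation.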

[5] = Cell Viability - MRC5 (AID 434; calls by dose curve;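 note: potency is the fitted concentration of half-maximal effect; cells exposed to compound for 40 hours at 37 °C; potency reflects cytotoxicity seen as loss of intracellular ATP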); details: MRC5 lung fibroblast viability, qHTS
How it was run: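 ATP luminescence read-out (CellTiter-Glo, 20 min RT) after 40 hr, 37 °C compound exposure of 1500 MRC5 cells/well. Data normalized to DMSO (basal) and 100 uM tamoxifen (100% inhibition); AC50 from standard Hill equation.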

[6] = Cell Viability - SK-N-SH (AID 435; calls by dose curve; note: potency is the fitted concentration of half-maximal effect); details: SK-N-SH neuroblastoma cell viability qHTS
How it was run: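 CellTiter-Glo ATP luminescence, 20 min RT read; cells pre-plated 5 hr, compound 40 hr at 37 °C, 1500 cells/well, complete medium. Normalized DMSO = 0, 100 uM tamoxifen = 100% inhibition; Hill-fit AC50.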

[7] = molecular target: Mitogen-activated protein kinase 10 (Mus musculus) (UniProt Q61831); assay: JNK3 AlphaScreen Assay (AID 530; active = well fitted curve in either direction with a large enough effect, not every such curve was filed as active;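 note: kinase came from lysate of stimulated human HepG2 cells; signal reports phosphorylation of biotinylated GST-cJun 1-79 at Ser73 with 10 µM ATP; % is set by controls: 0 for no effect and ±100 for the full control effect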); details: JNK3 lysate, c-Jun phosphorylation; series mostly up to 57.1 µM
How it was run: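 HepG2 lysate (IL-1b/TNFa pre-activated) + biotin-GST-cJun 1-79 + anti-pSer73 cJun; cpd titration, 15 min RT; ATP 10 uM start; Tris pH 7.6, MgCl2, DTT, vanadate; beads in EDTA buffer; AlphaScreen.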

[8] = Cell Viability - N2a (AID 540); details: N2a mouse neuroblastoma cell viability; activity change, negative = cytotoxicity: at 92.2 µM (top of the series);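 note: plate controls were DMSO alone for no effect and tamoxifen control for full effect; nearly all actives have a fitted effect of over 45% in size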
How it was run: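 N2a mouse neuroblastoma, 1500 cells/well, 5 hr settle; compound 40 hr, 37 °C; CellTiter-Glo 20 min RT; luminescence; Hill-fit AC50.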

[9] = Cell Viability - NIH 3T3 (AID 541); details: NIH 3T3 cell viability, qHTS; activity change, negative = cytotoxicity: at 92.2 µM (top of the series);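 note: cells exposed to compound for 40 hours; plate controls were DMSO alone for no effect and tamoxifen positive control for full effect; nearly all actives have a fitted effect of over 25% in size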
How it was run: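 qHTS format; 40 hr compound exposure, 37 °C; CellTiter-Glo luminescence (cellular ATP) read-out after 20 min at RT. Decrease in ATP = cytotoxicity; AC50 from standard Hill fit.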

[10] = Cell Viability - HUV-EC-C (AID 542); details: HUV-EC-C endothelial cell viability, qHTS; series mostly up to 92.2 µM;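 note: cells exposed to compound for 40 hours; % is set by controls: 0 for no effect and ±100 for the full control effect; nearly all actives have a fitted effect of over 35% in size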
How it was run: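 Luminescent ATP read-out (CellTiter-Glo, 20 min room temperature) after 40 hr compound treatment of HUV-EC-C cells at 37 °C. Concentration-response data fitted with the standard Hill equation to give AC50; tamoxifen and doxorubicin served as positive controls.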

[11] = Cell Viability - H-4-II-E (AID 543); details: H-4-II-E rat hepatoma viability; series mostly up to 92.2 µM;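 note: cells exposed to compound for 40 hours; % is set by controls: 0 for no effect and ±100 for the full control effect; nearly all actives have a fitted effect of over 35% in size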
How it was run: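 qHTS, rat hepatoma H-4-II-E, 1500 cells/well; 40 hr compound exposure, 37 °C; CellTiter-Glo ATP luminescence after 20 min RT; AC50 by standard Hill fit.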

[12] = Cell Viability - SH-SY5Y (AID 544); details: SH-SY5Y neuroblastoma cell viability; viability change, negative = cytotoxic: at 92.2 µM (top of the series);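 note: cells exposed to compound for 40 hours; nearly all actives have a fitted effect of over 55% in size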
How it was run: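 SH-SY5Y, 1500 cells/well, 5 hr pre-incubation 37 °C; cpd 40 hr 37 °C; CellTiter-Glo 20 min RT; luminescence (ATP) read. qHTS concentration-response, Hill fit → AC50. Tamoxifen, doxorubicin as positive controls.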

[13] = Cell Viability - Renal Proximal Tubule (AID 545); details: renal proximal tubule cells viability, primary cells of rat origin; series mostly up to 91.7 µM;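 note: cells exposed to compound for 40 hours; nearly all actives have a fitted effect of over 40% in size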
How it was run: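 Rat kidney proximal tubule cells, freshly isolated; 1000 cells/well, 5 hr settle, compound 40 hr 37 °C. CellTiter-Glo 20 min RT, luminescence read. AC50 by standard Hill fit.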

[14] = Cell Viability - Mesenchymal (AID 546); details: mesenchymal cells viability, qHTS; series mostly up to 91.7 µM;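 note: cells exposed to compound for 40 hours before reading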
How it was run: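 Human renal mesenchymal cells (glomerulus-derived), 1000 cells/well, 5 hr 37 °C pre-incubation; compound 40 hr, 37 °C; CellTiter-Glo, 20 min RT; luminescence; AC50 via Hill equation.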

[15] = Cellular Toxicity (caspase-3) HepG2 (AID 654); details: HepG2 caspase-3 activation, luminescence; series mostly up to 92.2 µM;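 note: cells exposed to compound for 16 hours before reading; 0% = DMSO alone and 100% = caspase signal from 100 µM tamoxifen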
How it was run: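 Luminescent Caspase-Glo 3/7 readout after 16 hr compound exposure of human hepatocellular carcinoma HepG2 cells at 37 °C; qHTS concentration-response, normalized DMSO = 0%, 100 uM tamoxifen = 100%; AC50 by standard Hill equation.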

[16] = Cellular Toxicity (caspase-3) HUV-EC-C (AID 656); details: HUV-EC-C cells, caspase-3 activation (apoptosis), vehicle = 0, 100 µM tamoxifen = 100%; series mostly up to 92.2 µM
How it was run: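 Luminescent caspase-3/7 activation (aminoluciferin substrate cleavage) in HUV-EC-C cells after 16 hr compound exposure, 37°C. Signal normalized to DMSO basal and 100 uM tamoxifen as 100%; AC50 from concentration-response fitted with the Hill equation.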

[17] = Cellular Toxicity (caspase-3) SHSY5Y (AID 657); details: SH-SY5Y caspase-3 activation, DMSO zero, 10 µM staurosporine = 100%; series mostly up to 91.7 µM;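 note: cells exposed to compound for 16 hours at 37 °C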
How it was run: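 Luminescent caspase-3/7 readout (aminoluciferin release) in SH-SY5Y cells after 16 h compound exposure in complete medium. Activity scaled between DMSO basal and 10 uM staurosporine as 100%; concentration-response fitted to Hill equation for AC50.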

[18] = Cellular Toxicity (caspase-3) BJ (AID 658); details: BJ fibroblasts, luminescence, normalized: DMSO 0%, staurosporine 100%; series mostly up to 91.7 µM;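 note: cells exposed to compound for 16 hours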
How it was run: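 qHTS, BJ fibroblasts, 1000 cells/well; 5 hr preincubation, 16 hr compound, 37 °C; Caspase-Glo 3/7 reagent, 1 hr RT; luminescence. DMSO = 0%, 10 uM staurosporine = 100%. Hill-equation AC50.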

[19] = Cellular Toxicity (caspase-3) MRC-5 (AID 659); details: MRC-5 cells, luminescence, normalized: DMSO 0%, 10 µM staurosporine 100%; series mostly up to 91.7 µM;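 note: cells exposed to compound for 16 h at 37 °C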
How it was run: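 MRC-5 fibroblasts, 1500/well; 16 h cpd, 37 °C; Caspase-Glo 3/7, 1 h RT; lumi read. Norm: DMSO = 0%, 10 uM staurosporine = 100%. Hill-fit AC50 from qHTS conc-response.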

[20] = Cellular Toxicity (caspase-3) Jurkat (AID 655); details: Jurkat caspase-3 activation, luminescence; caspase-3 activation: at 92.2 µM (top of the series), DMSO = 0%, tamoxifen = 100%;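 note: cells exposed to compound for 16 h at 37 °C before reading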
How it was run: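 Luminescent caspase-3/7 readout (aminoluciferin substrate cleavage) in human T-cell leukemia Jurkat cells after 16 hr compound exposure. Concentration-response normalized to DMSO and 100 uM tamoxifen; AC50 by standard Hill equation.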

Cc1ccc(S(=O)(=O)NC2CCCCC2)cc1
inactive: Potency [1] > 92 µM | Potency [2] > 92 µM | Potency [3] > 92 µM | Potency [4] > 92 µM | Potency [5] > 92 µM | Potency [6] > 92 µM | outcome [7] | activity change, negative = cytotoxicity [8] -19.2% | Potency [9] | Potency [10] | Potency [11] | Potency [12] | Potency [13] | Potency [14] | Potency [15] | outcome [16] | outcome [17] | outcome [18] | outcome [19]

O=Cc1ccccc1Cl
inactive: Potency [1] > 92 µM | Potency [2] > 92 µM | Potency [3] > 92 µM | Potency [4] > 92 µM | Potency [5] > 92 µM | Potency [6] > 92 µM | outcome [7] | activity change, negative = cytotoxicity [8] -4.91% | Potency [9] | Potency [10] | Potency [11] | Potency [12] | Potency [13] | Potency [14] | Potency [15] | caspase-3 activation [20] 7.22% | outcome [16] | outcome [17] | outcome [19]

ClC/C=C/CCl
inactive: Potency [1] > 92 µM | Potency [2] > 92 µM | Potency [3] > 92 µM | Potency [4] > 92 µM | Potency [5] > 92 µM | Potency [6] > 92 µM | outcome [7] | activity change, negative = cytotoxicity [8] -2.88% | Potency [9] | Potency [10] | Potency [11] | Potency [12] | Potency [13] | Potency [14] | Potency [15] | caspase-3 activation [20] 1.47% | outcome [16] | outcome [17] | outcome [19]

O=C(O)CNC(=O)c1ccc([N+](=O)[O-])cc1
inactive: Potency [1] > 92 µM | Potency [2] > 92 µM | Potency [3] > 92 µM | Potency [4] > 92 µM | Potency [5] > 92 µM | Potency [6] > 92 µM | outcome [7] | activity change, negative = cytotoxicity [8] -8.74% | Potency [9] | Potency [10] | Potency [11] | Potency [12] | Potency [13] | Potency [14] | Potency [15] | outcome [16] | outcome [17] | outcome [18] | outcome [19]

O=[N+]([O-])c1ccc2nc[nH]c2c1
inactive: Potency [1] > 92 µM | Potency [2] > 92 µM | Potency [3] > 92 µM | Potency [4] > 92 µM | Potency [5] > 92 µM | Potency [6] > 92 µM | outcome [7] | activity change, negative = cytotoxicity [8] 4.31% | Potency [9] | Potency [10] | Potency [11] | Potency [12] | Potency [13] | Potency [14] | Potency [15] | outcome [16] | outcome [17] | outcome [18] | outcome [19]

ClCCl
inactive: Potency [1] > 92 µM | Potency [2] > 92 µM | Potency [3] > 92 µM | Potency [4] > 92 µM | Potency [5] > 92 µM | Potency [6] > 92 µM | outcome [7] | activity change, negative = cytotoxicity [8] -5.52% | Potency [9] | Potency [10] | Potency [11] | Potency [12] | Potency [13] | Potency [14] | caspase-3 activation [20] 1.06% | outcome [16] | outcome [17] | outcome [19]

Nc1cccc2c(=O)[nH][nH]c(=O)c12
inactive: Potency [1] > 92 µM | Potency [2] > 92 µM | Potency [3] > 92 µM | Potency [4] > 92 µM | Potency [5] > 92 µM | Potency [6] > 92 µM | outcome [7] | activity change, negative = cytotoxicity [8] 9.7% | Potency [9] | Potency [10] | Potency [11] | Potency [12] | Potency [13] | Potency [14] | Potency [15] | caspase-3 activation [20] 0.167% | outcome [16] | outcome [17] | outcome [19]

CC/C(C)=N/O
inactive: Potency [1] > 92 µM | Potency [2] > 92 µM | Potency [3] > 92 µM | Potency [4] > 92 µM | Potency [5] > 92 µM | Potency [6] > 92 µM | outcome [7] | activity change, negative = cytotoxicity [8] 3.53% | Potency [9] | Potency [10] | Potency [11] | Potency [13] | Potency [14] | Potency [15] | caspase-3 activation [20] -0.144% | outcome [16] | outcome [17] | outcome [18] | outcome [19]

C=Cc1ccc(C=C)cc1
inactive: Potency [1] > 92 µM | Potency [2] > 92 µM | Potency [3] > 92 µM | Potency [4] > 92 µM | Potency [5] > 92 µM | Potency [6] > 92 µM | outcome [7] | activity change, negative = cytotoxicity [8] -7.69% | Potency [9] | Potency [10] | Potency [11] | Potency [12] | Potency [13] | Potency [15] | outcome [16] | outcome [17] | outcome [19]
